# Assay results from PubChem BioAssay (EPA / NIEHS).
# Records with an inconclusive call do not appear. The source made the active and inactive calls. The calls were made as follows: active = hit-call score of the fitted dose curve at least 0.9, where 1 is the maximum; inconclusive = response in the unintended direction; inactive = score below 0.9.
# What was measured:
# [1] = molecular target: rat CYP2D1, Cyp2d1 (gene 266684) (UniProt P10633); assay: NVS_ADME_rCYP2D1: NovaScreen (NVS) CYP450-related Enzyme Activity (ADME) Assay for rat CYP2D1 (AID 2283122)
# Summary of the method: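 Cell-free fluorescence enzyme-activity assay on extracted rat CYP2D1 protein, read 0.75 h after dosing. Primary screen in duplicate at 10 uM; qualifying chemicals then run in concentration-response to 20 uM max, loss-of-signal versus acetonitrile baseline.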
# [2] = read-out: xenobiotic metabolism (CYP2C9), CYP2C9 (gene 1559); assay: CLD_CYP2C9_6hr: CellzDirect (CLD) Gene Expression Assay for xenobiotic metabolism (CYP2C9) at 6 hours (AID 2283664)
# Summary of the method: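 Primary human hepatocytes dosed daily with test chemicals at multiple concentrations; harvested at 6 h. CYP2C9 mRNA induction measured by qNPA chemiluminescence. Gain of signal fitted against 0.2% DMSO vehicle; cytotoxicity annotated from phase-contrast morphology.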
# [3] = molecular target: human Caspase 2 (CASP2), CASP2 (gene 835) (UniProt P42575); assay: NVS_ENZ_hCASP2: NovaScreen (NVS) Enzymatic Assay for human Caspase 2 (CASP2) (AID 2283135)
# Summary of the method: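 E. coli-expressed enzyme in a cell-free protease assay, fluorescence read 1 h after dosing. Compounds at 25 uM in duplicate, with concentration-response up to 50 uM for hits; loss of signal against DMSO baseline.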
# [4] = molecular target: bovine Gamma-Aminobutyric Acid Type A Receptor BDZ, alpha 1 site (GABARa1), GABRA1 (gene 780973) (UniProt P08219); assay: NVS_LGIC_bGABARa1: NovaScreen (NVS) Ligand-Gated Ion Channel Assay for bovine Gamma-Aminobutyric Acid Type A Receptor BDZ, alpha 1 site (GABARa1) (AID 2283321)
# Summary of the method: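 Radioligand competition binding on bovine cortical membranes, 0.75 h, filter-based scintillation counting. Primary single concentration 25 uM in duplicate; actives rerun in concentration-response to 50 uM max. Loss of signal fitted versus DMSO.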
# [5] = molecular target: human Aurora Kinase A - serine/threonine-protein Kinase 6 (AurA), AURKA (gene 6790) (UniProt O14965); assay: NVS_ENZ_hAurA: NovaScreen (NVS) Enzymatic Assay for human Aurora Kinase A - serine/threonine-protein Kinase 6 (AurA) (AID 2283142)
# Summary of the method: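 Cell-free enzymatic assay with human Aurora A, 1 hour after dosing. Fluorescent substrate turnover detected after electrophoretic mobility shift separation of substrate and product. Screened at 25 uM, actives retested in concentration-response up to 50 uM.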
# [6] = molecular target: human Protein Tyrosine Phosphatase Non-receptor Type 2 (PTPN2), PTPN2 (gene 5771) (UniProt P17706); assay: NVS_ENZ_hPTPN2: NovaScreen (NVS) Enzymatic Assay for human Protein Tyrosine Phosphatase Non-receptor Type 2 (PTPN2) (AID 2283207)
# Summary of the method: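 Cell-free recombinant enzyme with fluorescent substrate, product separated by electrophoretic mobility shift; read 1 h after dosing. Primary screen single concentration (25 uM) in duplicate; actives followed in concentration series; loss of signal versus DMSO.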
# [7] = molecular target: rat Adenylate Cyclase, Forskolin Stimulated, Adcy5 (gene 64532) (UniProt Q04400); assay: NVS_ENZ_rACFSKBinding: NovaScreen (NVS) Enzymatic Assay for rat Adenylate Cyclase, Forskolin Stimulated (AID 2283232)
# Summary of the method: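 Rat forebrain membrane preparation, cell-free, read 1 h after dosing by filter-based scintillation counting. Primary screen in duplicate at 25 uM; actives (e.g. ≥30% inhibition) rerun in concentration-response up to 50 uM; fit versus DMSO.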
# [8] = molecular target: rat Corticotropin Releasing Factor Receptor (CRF), Crhr1 (gene 58959) (UniProt P35353); assay: NVS_GPCR_rCRF: NovaScreen (NVS) G Protein-Coupled Receptor Assay for rat Corticotropin Releasing Factor Receptor (CRF) (AID 2283300)
# Summary of the method: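 Rat cortical membranes used as receptor source in a radioligand competitive displacement binding assay; scintillation read 2 h after dosing. Primary screen run in duplicate at 25 uM; loss of signal versus DMSO baseline indicates binding.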
# [9] = molecular target: human Matrix Metalloproteinase-1 (MMP1), MMP1 (gene 4312) (UniProt P03956); assay: NVS_ENZ_hMMP1: NovaScreen (NVS) Enzymatic Assay for human Matrix Metalloproteinase-1 (MMP1) (AID 2283181)
# Summary of the method: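 Human MMP1 enzyme activity measured by fluorescence 1 h after dosing, cell-free, with a specific substrate. Screened in duplicate at 25 uM; hits (e.g. 30% inhibition) run in concentration-response up to 50 uM; loss of signal versus DMSO.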
# [10] = test system: rat Monoamine Oxidase, MAO-A, Peripheral (MAOAP), gene 29253; assay: NVS_ENZ_rMAOAP: NovaScreen (NVS) Enzymatic Assay for rat Monoamine Oxidase, MAO-A, Peripheral (MAOAP) (AID 2283237)
# Summary of the method: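 Rat liver mitochondrial membranes served as the MAO-A source, with enzyme activity measured by radiometric scintillation counting 1.17 hours after dosing. Loss of signal was fitted against DMSO; primary screen used 25 uM in duplicate, follow-up used concentration series.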
# [11] = molecular target: PPP2CA (gene 5515) (UniProt P67775); assay: NVS_ENZ_hPPP2CA: NovaScreen (NVS) Enzymatic Assay for human Protein Phosphatase 2 Aatalytic subunit Alpha (PPP2CA) (AID 2283199)
# Summary of the method: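 Recombinant human PPP2CA with fluorescent substrate; product separated from substrate by electrophoretic mobility shift, read 1.33 h after dosing. Duplicate single-point at 25 uM, then singleton concentration-response up to 50 uM; loss of signal versus DMSO.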
# [12] = molecular target: rat Monoamine Oxidase, MAO-B, Central (MAOBC), Maob (gene 25750) (UniProt P19643); assay: NVS_ENZ_rMAOBC: NovaScreen (NVS) Enzymatic Assay for rat Monoamine Oxidase, MAO-B, Central (MAOBC) (AID 2283238)
# Summary of the method: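 MAO-B activity in rat brain tissue preparation, cell-free, measured radiometrically by scintillation counting 1.17 h after dosing. Screened in duplicate at 25 uM; actives then in concentration-response up to 50 uM. Loss of signal versus DMSO scored.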
# [13] = test system: rat Monoamine Oxidase, MAO-A, Central (MAOAC), gene 29253; assay: NVS_ENZ_rMAOAC: NovaScreen (NVS) Enzymatic Assay for rat Monoamine Oxidase, MAO-A, Central (MAOAC) (AID 2283243);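 also: potency refers to inhibition seen as signal drop below DMSO baseline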
# Summary of the method: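 Rat brain tissue extract used as enzyme source in a cell-free radiometric assay, read by scintillation counting 1.5 hours after dosing. Loss of signal relative to DMSO baseline scored; primary screen at 25 uM in duplicate, actives followed up in concentration series.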
# [14] = molecular target: Voltage-dependent N-type calcium channel subunit alpha-1B (Rattus norvegicus) (UniProt Q02294); assay: NVS_IC_rCaChN: NovaScreen (NVS) Ion Channel Assay for rat Calcium Channel, Type N (CaChN) (AID 2283317)
# [15] = molecular target: rat Oxytocin Receptor (OXT), Oxtr (gene 25342) (UniProt P70536); assay: NVS_GPCR_rOXT: NovaScreen (NVS) G Protein-Coupled Receptor Assay for rat Oxytocin Receptor (OXT) (AID 2283330)
# Summary of the method: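 Radioligand displacement on rat uterine membranes, 1 h incubation, filter-based scintillation counting. Chemicals were screened in duplicate at 25 uM, and those passing threshold were retested in concentration-response up to 50 uM. Loss of binding was fitted versus DMSO.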
# [16] = molecular target: rat Gamma-Aminobutyric Acid Type A Receptor BDZ, alpha 6 site (GABARa6), Gabra6 (gene 29708) (UniProt P30191); assay: NVS_LGIC_rGABARa6: NovaScreen (NVS) Ligand-Gated Ion Channel Assay for rat Gamma-Aminobutyric Acid Type A Receptor BDZ, alpha 6 site (GABARa6) (AID 2283339)
# Summary of the method: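 Rat cerebellar membranes; radioligand binding, filtration and scintillation counting, read 1 h after dosing. Single-concentration duplicate screen at 25 uM, then concentration-response up to 50 uM for actives; loss of signal fitted versus DMSO baseline.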
# [17] = molecular target: human AMP-activated Protein Kinase, alpha 1 (AMPKa1), PRKAA1 (gene 5562) (UniProt Q13131); assay: NVS_ENZ_hAMPKa1: NovaScreen (NVS) Enzymatic Assay for human AMP-activated Protein Kinase, alpha 1 (AMPKa1) (AID 2283130)
# Summary of the method: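 Recombinant human AMPKα1 activity was measured cell-free by fluorescent substrate conversion with electrophoretic mobility-shift separation, 1 h after dosing. Duplicate single-point screening was at 25 uM; actives (≥30% inhibition) were retested in concentration-response up to 50 uM.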
# bovine Gamma-Aminobutyric Acid Type A Receptor BDZ, alpha 1 site (GABARa1), GABRA1 (gene 780973), sequence (P08219 whole entry, looked up): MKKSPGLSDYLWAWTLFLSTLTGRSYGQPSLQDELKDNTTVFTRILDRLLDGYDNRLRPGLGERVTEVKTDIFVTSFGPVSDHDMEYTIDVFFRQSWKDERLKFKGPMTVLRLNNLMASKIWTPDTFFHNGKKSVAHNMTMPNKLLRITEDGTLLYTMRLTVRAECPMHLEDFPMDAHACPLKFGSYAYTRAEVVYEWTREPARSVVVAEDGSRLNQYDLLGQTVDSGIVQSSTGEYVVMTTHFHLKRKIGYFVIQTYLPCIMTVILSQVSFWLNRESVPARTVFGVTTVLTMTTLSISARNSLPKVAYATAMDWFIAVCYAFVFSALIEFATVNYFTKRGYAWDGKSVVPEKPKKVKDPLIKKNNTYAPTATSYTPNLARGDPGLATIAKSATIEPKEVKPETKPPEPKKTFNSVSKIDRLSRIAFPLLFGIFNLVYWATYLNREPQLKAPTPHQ
# rat Adenylate Cyclase, Forskolin Stimulated, Adcy5 (gene 64532), sequence (Q04400 whole entry, looked up): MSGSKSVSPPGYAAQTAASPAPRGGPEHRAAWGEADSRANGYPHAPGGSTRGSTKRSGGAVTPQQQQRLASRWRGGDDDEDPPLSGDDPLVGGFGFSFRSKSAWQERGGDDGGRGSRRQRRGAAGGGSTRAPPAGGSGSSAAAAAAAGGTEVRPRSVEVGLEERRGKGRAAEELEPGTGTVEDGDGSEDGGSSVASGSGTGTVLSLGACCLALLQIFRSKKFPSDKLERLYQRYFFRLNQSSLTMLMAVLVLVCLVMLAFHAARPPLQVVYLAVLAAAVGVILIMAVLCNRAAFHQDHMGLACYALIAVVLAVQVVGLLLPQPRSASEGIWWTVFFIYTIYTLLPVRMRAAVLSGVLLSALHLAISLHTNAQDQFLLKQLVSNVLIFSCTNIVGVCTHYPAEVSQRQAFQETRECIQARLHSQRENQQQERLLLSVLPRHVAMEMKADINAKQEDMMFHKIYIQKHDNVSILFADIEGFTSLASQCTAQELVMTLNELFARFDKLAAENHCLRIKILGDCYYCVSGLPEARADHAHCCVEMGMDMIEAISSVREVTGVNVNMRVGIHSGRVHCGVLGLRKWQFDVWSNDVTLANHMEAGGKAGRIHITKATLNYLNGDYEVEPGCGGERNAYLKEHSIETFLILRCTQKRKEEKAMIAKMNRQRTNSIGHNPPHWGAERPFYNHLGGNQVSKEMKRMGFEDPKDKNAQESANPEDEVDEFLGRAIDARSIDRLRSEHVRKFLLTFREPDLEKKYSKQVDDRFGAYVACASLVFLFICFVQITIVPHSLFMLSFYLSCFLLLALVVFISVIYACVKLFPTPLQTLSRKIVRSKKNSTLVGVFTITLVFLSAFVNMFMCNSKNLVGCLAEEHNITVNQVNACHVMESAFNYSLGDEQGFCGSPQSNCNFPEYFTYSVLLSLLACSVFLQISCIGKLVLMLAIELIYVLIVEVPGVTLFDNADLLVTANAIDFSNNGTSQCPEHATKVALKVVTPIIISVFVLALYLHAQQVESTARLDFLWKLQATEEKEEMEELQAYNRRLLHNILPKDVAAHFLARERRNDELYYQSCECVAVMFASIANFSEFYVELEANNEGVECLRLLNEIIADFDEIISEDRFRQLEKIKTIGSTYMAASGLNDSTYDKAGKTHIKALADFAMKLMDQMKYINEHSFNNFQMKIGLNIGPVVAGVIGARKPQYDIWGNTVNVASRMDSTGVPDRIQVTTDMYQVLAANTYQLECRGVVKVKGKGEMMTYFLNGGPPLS
# human Caspase 2 (CASP2), CASP2 (gene 835), sequence (P42575 whole entry, looked up): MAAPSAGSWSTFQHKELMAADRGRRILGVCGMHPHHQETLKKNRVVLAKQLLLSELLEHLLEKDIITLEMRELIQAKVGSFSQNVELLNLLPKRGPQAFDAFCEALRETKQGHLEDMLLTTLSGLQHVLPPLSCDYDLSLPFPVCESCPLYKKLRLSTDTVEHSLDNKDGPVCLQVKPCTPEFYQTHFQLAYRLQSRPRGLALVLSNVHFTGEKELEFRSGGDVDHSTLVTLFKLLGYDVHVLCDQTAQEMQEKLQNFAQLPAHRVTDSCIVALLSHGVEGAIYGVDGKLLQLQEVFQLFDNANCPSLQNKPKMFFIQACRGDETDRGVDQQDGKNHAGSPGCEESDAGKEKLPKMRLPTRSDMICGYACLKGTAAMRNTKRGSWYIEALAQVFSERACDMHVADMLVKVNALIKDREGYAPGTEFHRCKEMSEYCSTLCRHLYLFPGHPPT
# human Protein Tyrosine Phosphatase Non-receptor Type 2 (PTPN2), PTPN2 (gene 5771), sequence (P17706 whole entry, looked up): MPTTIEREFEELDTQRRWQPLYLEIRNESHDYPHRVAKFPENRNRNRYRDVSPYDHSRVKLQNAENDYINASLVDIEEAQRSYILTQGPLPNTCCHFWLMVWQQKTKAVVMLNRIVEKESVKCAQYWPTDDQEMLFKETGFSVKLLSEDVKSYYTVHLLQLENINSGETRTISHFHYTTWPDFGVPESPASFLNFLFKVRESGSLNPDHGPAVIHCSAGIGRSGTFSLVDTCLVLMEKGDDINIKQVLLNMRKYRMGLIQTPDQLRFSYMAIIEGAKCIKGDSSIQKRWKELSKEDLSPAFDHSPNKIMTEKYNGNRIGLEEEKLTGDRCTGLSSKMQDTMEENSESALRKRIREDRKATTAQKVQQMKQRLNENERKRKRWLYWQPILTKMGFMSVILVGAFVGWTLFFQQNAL
# rat Corticotropin Releasing Factor Receptor (CRF), Crhr1 (gene 58959), sequence (P35353 whole entry, looked up): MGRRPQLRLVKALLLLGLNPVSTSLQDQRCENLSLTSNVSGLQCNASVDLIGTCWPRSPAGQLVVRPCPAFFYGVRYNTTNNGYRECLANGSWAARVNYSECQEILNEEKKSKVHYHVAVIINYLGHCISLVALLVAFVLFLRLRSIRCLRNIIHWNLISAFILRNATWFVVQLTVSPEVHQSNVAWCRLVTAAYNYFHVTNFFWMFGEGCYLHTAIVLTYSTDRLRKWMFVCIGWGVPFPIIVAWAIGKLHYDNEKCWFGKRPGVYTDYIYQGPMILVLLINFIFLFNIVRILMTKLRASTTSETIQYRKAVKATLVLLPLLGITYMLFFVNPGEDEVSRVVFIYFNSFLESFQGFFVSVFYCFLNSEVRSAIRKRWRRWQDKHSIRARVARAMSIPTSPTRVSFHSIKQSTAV
# human Aurora Kinase A - serine/threonine-protein Kinase 6 (AurA), AURKA (gene 6790), sequence (O14965 whole entry, looked up): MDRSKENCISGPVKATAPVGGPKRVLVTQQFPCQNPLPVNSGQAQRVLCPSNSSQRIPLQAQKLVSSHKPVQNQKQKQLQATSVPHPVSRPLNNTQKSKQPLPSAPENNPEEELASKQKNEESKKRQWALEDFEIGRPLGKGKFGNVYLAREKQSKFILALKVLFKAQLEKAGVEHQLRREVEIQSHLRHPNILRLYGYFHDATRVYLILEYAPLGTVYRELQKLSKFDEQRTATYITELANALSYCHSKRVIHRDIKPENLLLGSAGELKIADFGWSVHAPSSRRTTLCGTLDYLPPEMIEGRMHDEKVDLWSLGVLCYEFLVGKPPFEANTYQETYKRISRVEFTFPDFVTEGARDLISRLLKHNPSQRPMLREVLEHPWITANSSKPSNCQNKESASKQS
# rat Monoamine Oxidase, MAO-B, Central (MAOBC), Maob (gene 25750), sequence (P19643 whole entry, looked up): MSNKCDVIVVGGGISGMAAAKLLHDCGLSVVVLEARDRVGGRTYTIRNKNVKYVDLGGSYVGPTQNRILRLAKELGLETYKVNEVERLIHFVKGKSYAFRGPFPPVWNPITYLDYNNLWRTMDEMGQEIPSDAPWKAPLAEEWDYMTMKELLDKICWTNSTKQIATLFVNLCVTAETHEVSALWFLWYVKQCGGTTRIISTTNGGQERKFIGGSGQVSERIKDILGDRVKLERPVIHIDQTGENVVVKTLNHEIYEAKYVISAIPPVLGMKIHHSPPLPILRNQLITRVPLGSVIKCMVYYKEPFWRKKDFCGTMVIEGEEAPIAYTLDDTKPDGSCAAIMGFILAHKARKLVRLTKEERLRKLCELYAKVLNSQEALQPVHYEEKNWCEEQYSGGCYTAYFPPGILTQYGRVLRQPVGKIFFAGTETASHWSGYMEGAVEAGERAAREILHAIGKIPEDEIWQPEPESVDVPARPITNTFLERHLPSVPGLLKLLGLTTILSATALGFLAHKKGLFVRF
# PPP2CA (gene 5515), sequence (P67775 whole entry, looked up): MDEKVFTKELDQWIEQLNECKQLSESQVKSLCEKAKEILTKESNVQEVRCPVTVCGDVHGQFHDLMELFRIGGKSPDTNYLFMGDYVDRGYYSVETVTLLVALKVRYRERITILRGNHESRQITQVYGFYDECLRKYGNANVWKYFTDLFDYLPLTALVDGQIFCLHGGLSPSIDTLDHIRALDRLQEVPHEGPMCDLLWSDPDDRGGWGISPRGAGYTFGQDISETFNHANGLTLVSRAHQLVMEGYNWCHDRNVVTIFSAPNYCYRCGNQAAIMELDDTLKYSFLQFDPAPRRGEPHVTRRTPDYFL
# rat Gamma-Aminobutyric Acid Type A Receptor BDZ, alpha 6 site (GABARa6), Gabra6 (gene 29708), sequence (P30191 whole entry, looked up): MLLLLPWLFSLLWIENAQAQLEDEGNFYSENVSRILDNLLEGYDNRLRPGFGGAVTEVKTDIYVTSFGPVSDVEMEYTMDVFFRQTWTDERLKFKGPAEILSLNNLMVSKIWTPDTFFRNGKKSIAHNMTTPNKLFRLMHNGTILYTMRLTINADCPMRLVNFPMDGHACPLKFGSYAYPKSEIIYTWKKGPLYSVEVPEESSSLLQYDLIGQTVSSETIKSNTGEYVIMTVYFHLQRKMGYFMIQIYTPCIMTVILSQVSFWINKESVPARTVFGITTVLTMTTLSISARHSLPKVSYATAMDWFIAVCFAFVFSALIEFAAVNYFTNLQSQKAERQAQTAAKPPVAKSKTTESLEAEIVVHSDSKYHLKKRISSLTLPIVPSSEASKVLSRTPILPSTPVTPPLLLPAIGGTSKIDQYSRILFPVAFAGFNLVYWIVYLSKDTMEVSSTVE
compound,measurement,setting,value
CC(C)(C)[C@@H](O)[C@@H](Cc1ccc(Cl)cc1)n1cncn1,AC50,[1],5.84 µM (active)
same,outcome,[2],inactive
O=C1c2c(O)cccc2Cc2cccc(O)c21,AC50,[3],1.03 µM (active)
NC(=O)N(O)[C@@H]1C=C[C@H](Oc2cccc(Oc3ccc(F)cc3)c2)C1,outcome,[3],inactive
same,outcome,[4],inactive
S=C([S-])NCCNC(=S)[S-].[Mn+2],AC50,[5],1.79 µM (active)
same,AC50,[6],295 nM (active)
same,outcome,[7],inactive
same,AC50,[8],12.5 µM (active)
CNS(=O)(=O)c1cc(C(=O)N2CCC(CCN3C4CCC3CC(n3c(C)nc5ccccc53)C4)(c3cccc(F)c3)CC2)c(Cl)cc1F (configuration not stated),AC50,[9],16.7 µM (active)
same,outcome,[10],inactive
CN1CCC[C@H]1c1cccnc1,outcome,[11],inactive
CC(C)CCCCCCc1ccc(O)cc1,outcome,[6],inactive
O=C(OC[C@H]1O[C@@H](OC(=O)c2cc(O)c(O)c(OC(=O)c3cc(O)c(O)c(O)c3)c2)[C@H](OC(=O)c2cc(O)c(O)c(OC(=O)c3cc(O)c(O)c(O)c3)c2)[C@@H](OC(=O)c2cc(O)c(O)c(OC(=O)c3cc(O)c(O)c(O)c3)c2)[C@@H]1OC(=O)c1cc(O)c(O)c(OC(=O)c2cc(O)c(O)c(O)c2)c1)c1cc(O)c(O)c(OC(=O)c2cc(O)c(O)c(O)c2)c1,outcome,[7],inactive
Nc1ccc2c(c1)C(=O)c1ccccc1C2=O,outcome,[12],inactive
same,AC50,[13],3.68 µM (active)
COC(=O)CCC(=O)OC,outcome,[14],inactive
COc1cccc(-c2ccc(/C=C\CN3CCCCCC3)cc2Cl)c1,AC50,[4],11.7 µM (active)
Cc1occc1C(=O)Nc1ccc(C(=O)N2CCC(F)(F)/C(=C\C(=O)N3CCC(N4CCCCC4)CC3)c3ccccc32)cc1,AC50,[15],119 nM (active)
COC(=O)c1ccccc1S(=O)(=O)NC(=O)Nc1nc(OC(F)F)cc(OC(F)F)n1,outcome,[16],inactive
same,outcome,[2],inactive
CC(C)CC(C)(O)C#CC(C)(O)CC(C)C (configuration not stated),outcome,[17],inactive
